Assay results published in PubChem BioAssay AID1851 (National Center for Advancing Translational Sciences (NCATS), 2009).
The whole screen tested about 16,000 compounds, of which about 5,700 (36%) were called active. Another 24% or so got no clear call; they are omitted. Some of the results follow. Unmarked numbers belong to inactive results. Calls follow the shape of the dose curve; as a rule, active = well fitted curve in the direction sought with a large enough effect; inconclusive = small, poorly fitted or top-dose-only effect, or effect the other way; inactive = no such curve, though single readings can be large or run the other way.

biological target: Cytochrome P450 1A2 (Homo sapiens) (UniProt P05177); assay: Cytochrome panel assay with activity outcomes; conditions: recombinant CYP, pro-luciferin dealkylation, luminescence, p450-cyp1a2; series mostly up to 57.1 µM
Sequence (P05177 whole entry, looked up): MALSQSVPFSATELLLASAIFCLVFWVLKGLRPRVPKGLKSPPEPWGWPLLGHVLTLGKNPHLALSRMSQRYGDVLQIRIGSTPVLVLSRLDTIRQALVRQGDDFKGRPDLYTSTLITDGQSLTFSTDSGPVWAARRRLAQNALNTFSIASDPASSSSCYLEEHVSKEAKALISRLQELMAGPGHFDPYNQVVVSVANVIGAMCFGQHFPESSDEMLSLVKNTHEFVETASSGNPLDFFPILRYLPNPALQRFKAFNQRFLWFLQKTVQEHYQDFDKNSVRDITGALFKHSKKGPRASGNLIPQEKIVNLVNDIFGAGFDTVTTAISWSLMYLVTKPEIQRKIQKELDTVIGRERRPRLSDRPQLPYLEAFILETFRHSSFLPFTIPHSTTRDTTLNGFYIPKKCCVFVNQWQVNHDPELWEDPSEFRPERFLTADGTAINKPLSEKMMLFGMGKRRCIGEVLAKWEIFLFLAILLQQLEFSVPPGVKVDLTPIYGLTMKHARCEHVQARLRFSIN
% is scaled to controls: 0 for no effect and ±100 for the full control effect.

Structure (SMILES) | AC50 | activity, negative = inhibition
Cc1c(CCC(C)C)c(-n2ccnc2C)n2c(nc3ccccc32)c1C#N | inactive | 
CN1CCCN(C2C3CC4CC(C3)CC2C4)CC1 (stereo not drawn) | inactive | 
CC1CCc2cc(F)ccc2N1C(=O)CSc1nnc2c(n1)[nH]c1ccc(F)cc12 (stereo not drawn) | 0.501 µM (active) | 
CCCn1cnc2c(SCc3ccc(Cl)cc3)nc(N)nc21 | 1.26 µM (active) | 
Cc1nc(-c2cccnc2)sc1C(N)=O | 14.1 µM (active) | 
O=C(O)CCSc1ncnc2nc[nH]c12 |  | -3.4% [at 11.4 µM]
Cn1cc(-c2nc3cnc(N4CCNCC4)nc3n(C3CC3)c2=O)c2ccccc21 | 12.6 µM (active) | 
CCC(C)(C)n1nnnc1C(C(C)C)N(Cc1ccco1)Cc1cc2cc3c(cc2[nH]c1=O)OCO3 (stereo not drawn) | 14.1 µM (active) | 
COC(=O)[C@@H]1CC[C@H](C)[C@@H](c2ccc(C)cc2)N1C(=O)c1ccc(/C=N\OC[C@@H](O)COCc2ccco2)cc1 |  | -1.66% [at 11.4 µM]
Cc1cc(=O)[nH]c(-n2[nH]c3c(c2=O)CCCC3)n1 | inactive | 
CCC1(C)Cc2c(sc3nnn(CC(=O)Nc4ccc(C)cc4)c(=O)c23)CO1 (stereo not drawn) | 14.1 µM (active) | 
O=C(NCCCN1CCN(Cc2ccccc2)CC1)C1CCN(S(=O)(=O)N2CCCC2)CC1 | inactive | 
O=C(Nc1cc(C(F)(F)F)ccc1N1CCCCC1)c1ccc(Br)o1 | 0.282 µM (active) | 
COC(=O)[C@@]1(Cc2ccc(F)cc2)[C@H]2c3cc(C(=O)N4CCCC4)n(Cc4ccc(OC(F)(F)F)cc4)c3C[C@H]2CN1C(=O)c1ccccc1 | inactive | 
CC(C)n1cc(/C=C2/SC(=O)N(CC(=O)Nc3ccc4c(c3)OCO4)C2=O)c2ccccc21 | inactive | 
CCN1CCN(C(=O)N[C@H](C(=O)N[C@@H]2C(=O)N3C(C(=O)O)=C(CSc4nnnn4C)CS[C@@H]23)c2ccc(O)cc2)C(=O)C1=O | inactive | 
CS(=O)(=O)Nc1cccc(-c2ccc3ncnc(NCc4cccs4)c3c2)c1 | 0.0794 µM (active) | 
COc1ccc(-n2c(SC)nc(O)c(Cc3ccccc3)c2=O)cc1 | inactive | 
Cn1cccc1CC(=O)N/N=C\c1cccs1 | 15.8 µM (active) | 
CS(=O)(=O)N1CCC2(CCN(C(c3ccccc3)c3ccccc3)CC2)CC1 | inactive | 
Cc1ccc2nc(SCc3nc4c(cnn4-c4ccccc4)c(=O)[nH]3)[nH]c2c1 | 12.6 µM (active) | 

Structure (SMILES) | AC50 | activity, negative = inhibition
CO[C@H]1COC(=O)[C@H]2CCCN2C(=O)C/C=C\[C@@H](C)[C@H](OC)COC(=O)C/C=C\[C@@H]1C |  | 1.68% [at 11.4 µM]
O=C(N/N=C/c1c(Nc2cccc(C(F)(F)F)c2)nc2ccccn2c1=O)c1ccccc1 | 2.82 µM (active) | 
CCOC(=O)c1c(C)nc2sc3c(=O)n(-c4ccc(C(C)=O)cc4)nnc3c2c1-c1ccc(Cl)cc1 | inactive | 
Cc1c(NC(=O)C23CC4CC(CC(C)(C4)C2)C3)c(=O)n(-c2ccccc2)n1C | inactive | 
CC(=O)COc1ccc2c(C)c(C)c(=O)oc2c1 | 1 µM (active) | 
Cc1nn(S(=O)(=O)c2cccs2)c(C)c1Sc1ccc([N+](=O)[O-])cc1 | inactive | 
Cn1nccc1C(=O)Nc1ccc(Cl)cc1 | 4.47 µM (active) | 
CN1CCC[C@@H](CC2c3ccccc3Sc3ccccc32)C1 | inactive | 
CC(=O)N1CCC2(CC1)CN(c1ccccc1)C2 | inactive | 
CC(C)c1nnc(NC(=O)CCC(=O)N2CCN(c3ccccn3)CC2)s1 | inactive | 
COc1ccccc1CCn1c(=O)c(-c2cccc(Cl)c2)nc2cncnc21 | 0.316 µM (active) | 
CN1C2C=C(N(CCc3c[nH]c4ccccc34)C(=O)c3ccc(Cl)cc3)CC1CC2 (stereo not drawn) | inactive | 
COc1cccc(Nc2ncc3ncc(=O)n(CCC#N)c3n2)c1 | 1 µM (active) | 
CC(=O)N1CCC[C@@]2(CCN(Cc3ccccc3)C2)C1 | inactive | 
O=C(C/C=N/OCc1ccc(F)cc1Cl)c1cnc(-c2ccccc2)s1 | 1.78 µM (active) | 
Cc1nc(SCC(=O)Nc2c(C)n(C)n(-c3ccccc3)c2=O)nc(C)c1C | inactive | 
CS(=O)(=O)c1ccccc1COC(=O)Nc1ccc(Cl)cc1 | 17.8 µM (active) | 
COc1ccc2c(Cl)cc(NC(=S)Nc3ccccc3)nc2c1 | 0.398 µM (active) | 
Cc1[nH]c2ccccc2c1-c1cc(-c2cc(-c3c(C)[nH]c4ccccc34)nc(N)n2)nc(N)n1 | 0.398 µM (active) | 
COC(=O)c1scc(C)c1NC(=O)Cc1ccccc1 | 12.6 µM (active) | 
CC(C)(C)c1ccc(OC(=O)Cn2c(C(F)(F)F)nc3ccccc32)cc1 | inactive | 

Structure (SMILES) | AC50 | activity, negative = inhibition
COc1cccc(Nc2ncc3nc(C)c(=O)n(Cc4cccs4)c3n2)c1 | 2.51 µM (active) | 
COc1cccc2[nH]c3c(N4CC(C)CC(C)C4)ncnc3c12 (stereo not drawn) | 2 µM (active) | 
Cc1cnc(CNc2ncncc2-c2ccoc2)cn1 | 12.6 µM (active) | 
COc1ccccc1CN1CCC2(CC1)CCN(S(=O)(=O)c1ccccc1)CC2 | inactive | 
NC(=O)NC(=O)[C@H]1CCCC[C@@H]1C(=O)O |  | -6.09% [at 11.4 µM]
CC(C)c1ccc(C(=O)CC2(O)C(=O)N(CN3CCOCC3)c3ccccc32)cc1 (stereo not drawn) | inactive | 
C=C[C@H](N)CCC(=O)O | inactive | 
O=S(=O)(N/N=C\c1ccc2c(c1)OCO2)c1ccc(Cl)cc1 | 10 µM (active) | 
Nc1nc(Cl)nc2c1ncn2[C@@H]1O[C@@H](CO)[C@@H](O)[C@H]1O | inactive | 
O=C(COc1ccc([N+](=O)[O-])cc1)NN=C1CCCC1 | 12.6 µM (active) | 
CC(C)NCCCOc1ccc(Cl)cc1Br | 0.631 µM (active) | 
CCCCN1CCC(CCC(=O)c2cc(Cl)c(N)cc2OC)CC1 | inactive | 
CN1CCN(c2ncc3nc(-c4cn(C)c5ccccc45)c(=O)n(CCc4ccccc4)c3n2)CC1 | inactive | 
Cc1ccc(=O)n(-c2ccccc2)c1 | 31.6 µM (active) | 
COc1ccc2c(c1)C(=O)N(CCc1ccc(S(=O)(=O)NC(=O)NC3CCCCC3)cc1)C(=O)C2(C)C | inactive | 
CO[C@H]1[C@H](O[C@H]2O[C@@H](C)[C@@H](O[C@@H]3C[C@](C)(O)[C@H](OC(=O)CC(C)C)[C@H](C)O3)[C@@H](N(C)C)[C@@H]2O)[C@@H](CC=O)C[C@@H](C)[C@@H](O)/C=C\C=C/C[C@@H](C)OC(=O)C[C@H]1OC(C)=O |  | 2.24% [at 25.6 µM]
Cc1ccc(Oc2nn[nH]n2)cc1 | inactive | 
CCCc1nnc(SCC(=O)N2CCCCC2C)n1CCCOC (stereo not drawn) | inactive | 
Cn1c(=O)c(-c2ccc(Cl)cc2)nc2cnc(OCc3ccccc3)nc21 | 0.794 µM (active) | 
CC(C)(C)Cn1nc(-c2ccc(Cl)cc2)c2c(N)ncnc21 | 0.158 µM (active) | 
COc1cc2c(cc1OC)[C@H](c1ccccc1)CN(C)CC2 | inactive | 
